In PubChem BioAssay AID371 (SRMLSC, 2006) one finds growth inhibition data, which are given here for 98 compounds.

The campaign covered roughly 3,300 compounds. About 280 (8.5%) were called active.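 The calls were made as follows: active = mean growth inhibition over the two runs of 50% or more; inactive = mean growth inhibition under 50%.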 Many of the other results were omitted from the sample, so actives are more common in it than they were.

The nature of this test: A549 NSCLC cell proliferation inhibitors – ATP luminescence, human non-small cell lung line, primary screen (AID 371).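 Also: compound exposure lasted 72 h before the ATP read; 0% = untreated cell signal and 100% = no luminescence left.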 The following applies: at 10 µM, stronger effect = higher value.
Turning to `C=CCn1c(SCC#N)nc2c(c1=O)C(C)(C)Cc1ccccc1-2`, the growth inhibition is 28.8% (inactive).

`CCCSc1nc(O)c(C2OC(=O)c3c2ccc(OC)c3OC)c(=O)n1C` (stereo not drawn): the growth inhibition is 3.43% (inactive).

`Nc1ncnc2nc(SCc3ccccc3)[nH]c12`: the growth inhibition was 13.6% (inactive).

On to `Cc1nc2sc(C)c(C)c2c(=O)o1`, for which the growth inhibition was 3.93% (inactive).

Regarding `CC(NC(=O)OCc1ccccc1)C(=O)OCN1C(=O)c2ccccc2C1=O` (stereo not drawn), the growth inhibition is 2.01% (inactive).

Take `CCNC(=O)N(C(=O)NCC)n1c(C)nnc1C`: the growth inhibition was -3.85% (inactive).

Regarding `Cc1cc(=O)n2[nH]c(N3C(=O)CCC3=O)nc2n1`, the growth inhibition was 1.01% (inactive).

As for `COc1cccc(-c2nnc3sc(-c4ccco4)nn23)c1`, the growth inhibition was 11.9% (inactive).

Consider `Cc1ccc(S(=O)(=O)N(CC(O)CN(C)C)c2ccccc2)cc1` (stereo not drawn), for which the growth inhibition is 5.21% (inactive).

With `CCOC(=O)CC1=C(C(=O)OCC)C(c2ccc(OC)c(OC)c2)C(C#N)=C(N)O1` (stereo not drawn), the growth inhibition is -2.02% (inactive).

In the case of `c1ccc(N2CCN(c3nc(NCc4ccco4)c4ccccc4n3)CC2)cc1`, the growth inhibition is 90.4% (active).

As to `CCCCCCn1c(SCCN2CCOCC2)nc2c1c(=O)[nH]c(=O)n2C`, the growth inhibition is 7.31% (inactive).

Regarding `Cn1ccnc1SCCC#N`, the growth inhibition is -0.21% (inactive).

Take `CCCSc1nnc(NC(=O)Nc2ccc(F)cc2)s1`: the growth inhibition is 70.3% (active).

In the case of `CCCCC(C(=O)O)C(C)CC(=O)Nc1cccc(C(=O)O)c1` (stereo not drawn), the growth inhibition was -1.54% (inactive).

On to `O=C(c1cncc(Br)c1)N1CCCc2ccccc21`, for which the growth inhibition was 8.54% (inactive).

With `CCCOC(=O)CSC1=C(C#N)C(c2ccc3c(c2)OCO3)CC(=O)N1` (stereo not drawn), the growth inhibition is 50.4% (active).

Take `Cc1ccc(-c2nn(CCC(=O)NCC3CCCO3)c(=O)c3ccccc23)cc1` (stereo not drawn): the growth inhibition was 17.4% (inactive).

For `CN1Cc2c(N3CCOCC3)nc(SCc3ccccc3)c(C#N)c2CC1(C)C`, the growth inhibition is 45.5% (inactive).

Take `CC(=O)C(=[N+]=[N-])C(=O)NCc1ccccc1`: the growth inhibition is -2.8% (inactive).

Consider `Cc1coc2c(O)cc3c(c12)OC1(N2CCCCC2)C(=O)NCCCC31` (stereo not drawn), for which the growth inhibition was 91.4% (active).

Take `COc1ccccc1C1CC(c2ccc(Cl)cc2)Nc2nc(N)nn21` (stereo not drawn): the growth inhibition was 8.72% (inactive).

As to `O=C(Nc1ccc(Cl)cn1)C1CCCN1S(=O)(=O)c1ccccc1` (stereo not drawn), the growth inhibition is -16.6% (inactive).

On to `COCCCNC(=O)c1c(N)n(/N=C/c2cccs2)c2nc3ccccc3nc12`, for which the growth inhibition is 17% (inactive).

For `CCCCSc1nc(N)c(C#N)c(-c2cccs2)c1C#N`, the growth inhibition is 40.8% (inactive).

`Nn1c(SCC(=O)Nc2ccc3c(c2)OCCO3)nnc1C(F)(F)F`: the growth inhibition is 14.6% (inactive).

In the case of `CC(C(=O)N1CCCCC1)N1C(=O)c2ccccc2C1=O` (stereo not drawn), the growth inhibition was -14.3% (inactive).

`c1cc(-c2nnc3sc(C4CCCCC4)nn23)ccn1`: the growth inhibition is -0.46% (inactive).

As for `CC(C)(C)n1cnc2cc(NS(=O)(=O)c3ccc(Br)cc3)ccc21`, the growth inhibition is 61.4% (active).

As for `CCNc1nc(Oc2ccccc2)nc(OC(C)C(=O)OCC)n1` (stereo not drawn), the growth inhibition was -2.75% (inactive).

`COC(=O)c1[nH]c2cc(OC)ccc2c1NC(=O)CCN1CCCC(C)(C)C1`: the growth inhibition is -5.32% (inactive).

`CCCC(=O)Nn1cnc2c(c1=O)C1(CCCC1)Cc1ccccc1-2`: the growth inhibition was 5.85% (inactive).

As to `OC1(C2(O)CC(c3ccccc3)ON2)CCCCC1` (stereo not drawn), the growth inhibition was 19.6% (inactive).

As for `COC(=O)c1ccc(C(=O)OC)c(NC(=O)c2cc3ccccc3o2)c1`, the growth inhibition was 5.58% (inactive).

Regarding `CC1(C)Cc2c(C#N)c(N3CCN(C(=O)c4ccccc4)CC3)nc(-c3ccco3)c2CS1`, the growth inhibition is 12.2% (inactive).

As for `c1ccc(CSc2nnc(SCc3ccccn3)s2)nc1`, the growth inhibition was -7.61% (inactive).

For `CCc1nc(N)nc(N)c1-c1ccc(Cl)cc1`, the growth inhibition is 79.6% (active).

Turning to `Cc1cc(C)cc(-n2c3nc4ccccc4nc3c3c(=O)n(Cc4ccco4)cnc32)c1`, the growth inhibition is 72.2% (active).

Turning to `O=C(O)CCCC(=O)N1CCN(C(c2ccccc2)c2ccccc2)CC1`, the growth inhibition was 0.62% (inactive).

Turning to `Cc1cc(O)c(C(C)C)cc1N=C1CSC(=O)N1`, the growth inhibition is 7.06% (inactive).

With `O=C(CC(c1ccc(F)cc1)c1ccco1)N1CCCC1` (stereo not drawn), the growth inhibition is 7.48% (inactive).

In the case of `c1ccc2c(c1)[nH]c1c(N3CCC4(CC3)OCCO4)ncnc12`, the growth inhibition was 34% (inactive).

`CC(C)OCCCNc1ncnc2c1cnn2-c1ccccc1`: the growth inhibition is 35.1% (inactive).

As to `CCCCCCn1c(C(C)O)nc2ccccc21` (stereo not drawn), the growth inhibition is 15.7% (inactive).

Turning to `N#Cc1nc(-c2cccs2)oc1NCc1ccc2c(c1)OCO2`, the growth inhibition was 51.8% (active).

For the compound `COc1ccc2c(C)nc(Nc3nc(C)cc(C)n3)nc2c1`, the growth inhibition was 2.87% (inactive).

`Cn1c[n+](C)cc1/C=N/O`: the growth inhibition was -3.08% (inactive).

Take `O=C(CNC1C(=O)Nc2ccccc21)Sc1ccccc1` (stereo not drawn): the growth inhibition is -5.29% (inactive).

Consider `CCOC(=O)c1cc2c(=O)n3cccc(C)c3nc2n(CCc2ccccc2)c1=N`, for which the growth inhibition was 16.5% (inactive).

Regarding `CCOC(=O)c1n[nH]c2ccccc12`, the growth inhibition was -3.73% (inactive).

For the compound `CN(C)CC(O)COc1cccc(OCC(O)CN(C)C)c1` (stereo not drawn), the growth inhibition is 2.88% (inactive).

As to `COc1cccc(-c2nc(N3CCN(Cc4ccccc4)CC3)c3ccccc3n2)c1O`, the growth inhibition is 6.86% (inactive).

In the case of `COCCNc1nc2c(c(=O)n(C)c(=O)n2C)n1Cc1cccc(C(F)(F)F)c1`, the growth inhibition is 36.4% (inactive).

`Cc1ccc2[nH]c3c(c2c1)CN(C(=O)CN1CCN(c2ccccn2)CC1)CC3`: the growth inhibition was 15.6% (inactive).

Take `CCSc1nnc(NC(=O)C(CC)(C(F)(F)F)C(F)(F)F)s1`: the growth inhibition was 66% (active).

For the compound `Cc1cccc(-c2nc(C#N)c(NC3CCCCC3)o2)c1`, the growth inhibition is 34.3% (inactive).

Regarding `Cc1nc2c(o1)CCc1ccccc1C2O` (stereo not drawn), the growth inhibition is 0.13% (inactive).

Regarding `CCN(CC)C(=O)CSc1nc2ccccc2c(=O)n1CC1CCCCC1`, the growth inhibition was 59.2% (active).

For the compound `CC1=C(C(=O)Nc2ccccc2)C(c2ccncc2)C(C#N)=C(SCC(=O)NC(C)C)N1` (stereo not drawn), the growth inhibition was 6.59% (inactive).

Take `CCOC(=O)c1c(CN2CCN(C)CC2)n(C)c2cc(Br)c(OC)cc12`: the growth inhibition is 89.8% (active).

With `CCSc1nnc(N(CCC#N)CCC#N)s1`, the growth inhibition is 4.31% (inactive).

For `Nc1ncnc2c1ncn2[C@@H]1O[C@H](CO)[C@@H](O)[C@H]1O`, the growth inhibition is 1.29% (inactive).

In the case of `COC(=O)/C=c1/s/c(=C(/C#N)C(=O)N2CCCCC2)n(-c2ccccc2)c1=O`, the growth inhibition is -4.39% (inactive).

`Cc1c(NC(=O)C(CC(=O)O)NCc2ccco2)c(=O)n(-c2ccccc2)n1C` (stereo not drawn): the growth inhibition was 5.55% (inactive).

Regarding `COc1ccc(C2=Nn3c(nnc3-c3ccccn3)SC2)cc1OC`, the growth inhibition was 3.8% (inactive).

In the case of `CN(C)CCCOC(=O)c1ccc(Cl)cc1Cl`, the growth inhibition is 5.84% (inactive).

With `c1ccc(-c2ccc(C(c3ccccc3)n3ccnc3)cc2)cc1` (stereo not drawn), the growth inhibition is 78.7% (active).

As for `O=C(Nc1ccc2c(c1)OCO2)c1cc2n(n1)C(C(F)(F)F)CC(c1ccccc1)N2` (stereo not drawn), the growth inhibition was 10.4% (inactive).

In the case of `Cc1ccccc1NC(=O)NCCc1nc2ccccc2[nH]1`, the growth inhibition was -5.83% (inactive).

On to `CNC(=O)c1cc2c(ccc3ccccc32)oc1=N`, for which the growth inhibition is 9.88% (inactive).

On to `CSc1nc(N)nc(SCC(=O)OC(C)C)c1C#N`, for which the growth inhibition is 17% (inactive).

As to `Clc1ccc(-c2nn3c(-c4cccc(Cl)c4)nnc3s2)cc1`, the growth inhibition is 22.7% (inactive).

As to `O=C1CC(c2ccco2)CC(O)=C1C=NCCN1CCN(C2CC(=O)N(c3ccccc3)C2=O)CC1` (stereo not drawn), the growth inhibition was 11.7% (inactive).

In the case of `CCOC(=O)N1CCC(=C2c3ccc(Cl)cc3CCc3cccnc32)CC1`, the growth inhibition was 65.8% (active).

As to `CCOc1ccc(/C(O)=C2/C(=O)C(=O)N(c3nc(C)c(C)s3)C2c2ccco2)cc1` (stereo not drawn), the growth inhibition is 18.5% (inactive).

As to `CCC1CCCCN1c1nc(-c2ccncc2)nc2ccccc12` (stereo not drawn), the growth inhibition is 74.9% (active).

As for `CC1(C)CC(=O)C(C=NCCN2CCN(C(=O)C34CC5CC(CC(C5)C3)C4)CC2)=C(O)C1`, the growth inhibition was 3.05% (inactive).

As to `CCn1cc(C(=O)NCCCN(C)C)c(=O)c2cc(F)c(N3CCN(C)CC3)cc21`, the growth inhibition was 8.61% (inactive).

Take `CSc1nc(NC(C)=O)nc(C)c1Cl`: the growth inhibition was 3.88% (inactive).

As to `Cn1c(=O)[nH]c(=O)c2c1nc(Br)n2CCSc1ncccn1`, the growth inhibition was 4.37% (inactive).

For the compound `CC(COc1ccccc1)NC(C)C(O)c1ccc(O)cc1` (stereo not drawn), the growth inhibition was 4.38% (inactive).

For the compound `O=C(O)c1cc(O)c2c(c1)C(=O)c1cccc(O)c1C2=O`, the growth inhibition was 59.2% (active).

Regarding `c1cncc(Oc2cccc(Oc3cccnc3)c2)c1`, the growth inhibition is 20.7% (inactive).

Consider `Cc1cc(N2C(=O)C(=O)/C(=C(/O)c3ccc(F)cc3)C2c2ccc(F)cc2)no1` (stereo not drawn), for which the growth inhibition is 9.16% (inactive).

For the compound `Cn1nnnc1-c1cc(Br)ccc1NC(=O)c1ccccc1`, the growth inhibition is 10.8% (inactive).

Turning to `CC(C)C1Cc2c(sc3c2c(=O)n(Cc2ccccc2)c2nncn32)CO1` (stereo not drawn), the growth inhibition was 25.2% (inactive).

Regarding `Cc1cccc(C)c1NC(=O)C1CCCCN1C` (stereo not drawn), the growth inhibition was -1.85% (inactive).

As to `CCc1cc2c(=O)c(-c3nc4ccccc4[nH]3)coc2cc1OC(=O)N1CCOCC1`, the growth inhibition is -4.96% (inactive).

`Cc1ccc2[nH]c3c(N4CCN(Cc5ccccc5)CC4)ncnc3c2c1`: the growth inhibition was 80.6% (active).

As to `CC(=O)NC(=O)Nc1sc(=S)n(C)c1C`, the growth inhibition is -19.1% (inactive).

In the case of `COC(=O)c1cc(S(=O)(=O)N2CCOCC2)c(N2CCOCC2)cc1N1CCOCC1`, the growth inhibition was 8.19% (inactive).

In the case of `CCN(CC)C(=O)CSC1=C(C#N)C(c2ccco2)C(C(=O)OCCOC)=C(C)N1` (stereo not drawn), the growth inhibition was 1.8% (inactive).

Regarding `CCCCOC(=O)CSC1=C(C#N)C(c2ccccc2OC)C(C#N)C(=O)N1` (stereo not drawn), the growth inhibition is 6.07% (inactive).

Take `COc1ccc(Cn2c(N)c(C#N)c3nc4ccccc4nc32)cc1OC`: the growth inhibition is 11.7% (inactive).

In the case of `CCOC(=O)CSc1nc(C)c(C(C)=O)cc1C#N`, the growth inhibition was 7.6% (inactive).

Consider `CC(C)c1nc2sc3c(c2c(=O)o1)CCCC3`, for which the growth inhibition was 0.69% (inactive).

With `Cc1nn(C)cc1C1C2=C(CC(C)(C)CC2=O)OC2=C1C(=O)CC(C)(C)C2`, the growth inhibition was 1.38% (inactive).

In the case of `C=COC(=O)CSc1nc(-c2cccs2)ccc1C#N`, the growth inhibition was 5.33% (inactive).
